High-throughput results: PubChem, National Center for Advancing Translational Sciences (NCATS)
This is a sample that favours compounds with a hit; in the whole collection about 11% have one here.
Sfp PPTase inh = blocks B. subtilis Sfp PPTase activity; Biochemical Sfp PPTase activity, qHTS; Potency, µM, most hits filed as inhibitors; Q9F4F7; 310,000 tested, 3.5% active;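 further: the enzyme is Sfp with the accession as filed and its product quenches rhodamine fluorescence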
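Step 1, compound plus 15 nM Sfp-PPTase, 15 min, room temperature. Step 2, add rhodamine-CoA (5 uM) and BHQ-2-YbbR (12.5 uM). Step 3, read 525/598 nm fluorescence at 0 and 30 min.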
Tau FP inhib = tau fibrillization inhibition (FP); P10636; K18 P301L tau heparin fibrillization, Alexa594 FP, 6 h; Potency, µM (doses to about 57.7 µM), usual class: inhibitors; 280,000 tested, 0.39% active; further: nearly all actives have a fitted effect of over 55% in size
Target sequence (P10636 561-689 P618L limits assumed): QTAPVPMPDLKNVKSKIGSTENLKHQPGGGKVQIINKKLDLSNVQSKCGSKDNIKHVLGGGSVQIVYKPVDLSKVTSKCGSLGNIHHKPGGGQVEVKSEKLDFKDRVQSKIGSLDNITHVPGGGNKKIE
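K18 P301L tau (15 uM unlabeled/0.24 uM Alexa 594-labeled, final) + compound + heparin 20 uM final; 100 mM NaOAc pH 7; 6 hr 37 C; ThT 30 uM final added, 1 hr RT; FP ex 555/em 632 nm.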
FBPA coupling cs = inhibits coupling enzyme system, counter-screen for aldolase hits. coupling enzyme system counterscreen, AmpLite Red fluorescence. activity change, negative = inhibition, % at 58.2 µM, hits read low. 290,000 tested, 0.67% active. AID 2472; in the data active means activity change below about -30%
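Counterscreen lacking aldolase: glyceraldehyde-3-phosphate coupling-enzyme reagent preincubated 10 min at RT with compound (at 57.5 uM final), then substrate/coupling system with AmpLite Red added; fluorescence read at 525/598 nm after 20 min RT.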
Tau fibril ThT = inhibitors of human tau fibril formation, thioflavin T binding | P10636 | recombinant tau K18 P301L, heparin-induced fibrillization, ThT fluorescence | Potency, µM (highest dose often 57.4 µM), most hits filed as inhibitors | 270,000 tested, 2.1% active; further: nearly all actives have a fitted effect of over 55% in size
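K18 P301L tau (15 uM + 0.24 uM Alexa 594-tagged), heparin 20 uM, NaOAc pH 7, 6 h 37 C; ThT 30 uM, 1 h RT, ex 450/em 510 nm.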
Tau fluor counter = counter-screen for tau fibril formation inhibitors. tau K18 P301L Alexa594 fluorescence, heparin fibrillization. AID 1463. 280,000 tested, 0.93% active. Potency, µM (series often up to 57.7 µM); further: nearly all actives have a fitted effect of over 55% in size
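Human tau K18 P301L (15 uM unlabeled, 0.24 uM Alexa 594-labeled) in 100 mM sodium acetate pH 7 with 20 uM heparin, 6 hr at 37 C. ThT 30 uM added, 1 hr ambient; Alexa 594 FP and total fluorescence read at 555/632 nm.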
G9a inh = inhibitors of human histone lysine methyltransferase G9a; Q96KQ7; G9a H3K9 monomethylation, AlphaScreen, 2 h; Potency, µM (series often up to 102 µM), hits mostly inhibitors; 350,000 tested, 8.8% active; AID 504332; further: nearly all actives have a fitted effect of over 75% in size
Target sequence (Q96KQ7 913-1193 limits assumed): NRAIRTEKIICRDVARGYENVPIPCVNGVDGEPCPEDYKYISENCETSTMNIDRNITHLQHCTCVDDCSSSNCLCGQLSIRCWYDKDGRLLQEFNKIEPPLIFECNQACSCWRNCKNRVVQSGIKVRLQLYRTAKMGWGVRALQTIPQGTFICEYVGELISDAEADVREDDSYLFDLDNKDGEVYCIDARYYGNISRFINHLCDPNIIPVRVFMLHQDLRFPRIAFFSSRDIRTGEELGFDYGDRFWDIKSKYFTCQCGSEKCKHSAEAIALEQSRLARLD
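G9a (20 nM) was preincubated 15 min with compound, then reacted 2 h at room temperature with 500 nM biotin-H3K9 peptide and 20 µM SAM. Monomethyl-H3K9 detected by AlphaScreen using anti-H3K9me1 antibody.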
Large screens that a line does not name were inactive; [ ] = remark or other dose. Unless noted, the call rests on the fitted dose curve; in most records, active means well fitted curve in the direction sought with a large enough effect; inconclusive means small, poorly fitted or top-dose-only effect, or another doubt; inactive means no such curve, though single readings can be large; an effect the other way counts as inactive or inconclusive.

Nc1nc(NC(=O)c2ccc(Cl)cc2)nn1-c1ccccc1	none
CC(=O)Oc1ccc(N2C(=O)C3C(C2=O)C2(C)C=CC3(C)O2)cc1 (stereo not drawn)	Sfp PPTase inh 7.9µM, G9a inh 5.6µM
COc1ccc(CC(=O)Nc2ccc(S(=O)(=O)N(C)C3CCN(C)CC3)cc2)cc1	none (no result: Sfp PPTase inh, Tau FP inhib, FBPA coupling cs, Tau fibril ThT, Tau fluor counter)
CCCCCCCCC(=O)N/N=C/c1ccccn1	none
Cc1cc2c(NCCc3ccccc3)ncnc2s1	G9a inh 50µM (no result: Tau FP inhib, Tau fibril ThT, Tau fluor counter)
Nc1nnc(-c2ccc(Cl)c(Cl)c2)s1	Tau fibril ThT inconclusive, G9a inh 45µM
COc1ccc(S(=O)(=O)N2CCOCC2)cc1NC(=O)Cc1sc(C)nc1-c1ccc(F)cc1	G9a inh 50µM (no result: Sfp PPTase inh, Tau FP inhib, FBPA coupling cs, Tau fibril ThT, Tau fluor counter)
COc1ccc(/C(C)=N/NC(=O)c2nnn(-c3nonc3N)c2-c2ccccc2)cc1	G9a inh 50µM (no result: Tau FP inhib, Tau fibril ThT, Tau fluor counter)
CCN(c1cccc(C)c1)c1ncnc2c1cnn2-c1cccc(Cl)c1	none (no result: Sfp PPTase inh, FBPA coupling cs)
CC(C)(C)OC(=O)CNC(=O)c1[nH]cnc1C(=O)NC(c1ccccc1)c1ccccc1	G9a inh inconclusive (no result: Tau FP inhib, Tau fibril ThT, Tau fluor counter)
O=C(N/N=C\c1ccccn1)c1ccccc1O	Sfp PPTase inh inconclusive
O=C(NCc1ccccc1)c1ccc2c(=O)[nH]c3c(C(=O)NCC4CCCO4)sc(=S)n3c2c1 (stereo not drawn)	Tau fibril ThT 14µM, Tau fluor counter inconclusive, G9a inh 45µM
CCOC(=O)C1CCCN(Cc2ccccc2F)C1 (stereo not drawn)	Sfp PPTase inh inconclusive, G9a inh 2.8µM
CC1CCc2c(sc3nc(CN4CCOCC4)nc(N4CCc5ccccc5C4)c23)C1 (stereo not drawn)	Tau fibril ThT inconclusive, G9a inh inconclusive
COc1cccc(C=Nc2cc(C)cc(C)c2)c1O	Tau fibril ThT inconclusive
Cc1ccc(C2=N/C(=C\c3c(C)nn(-c4ccccc4)c3N3CCCC3)C(=O)O2)cc1	Tau fibril ThT 13µM
CC(=O)c1c(N2CCOCC2)nc2ccc(Br)cc2c1-c1ccccc1	none (no result: Tau fibril ThT)
CCOC(=O)N1CCN(C(=O)Nc2ccccc2Cl)CC1	none
CCn1c(SCCN2CCCCC2)nnc1-c1ccc(S(=O)(=O)N2CCOCC2)cc1	Sfp PPTase inh inconclusive, G9a inh 11µM
Cc1ccc(-c2nn(-c3ccccc3)cc2/C=C2\SC(=S)N(CC(=O)O)C2=O)cc1	Sfp PPTase inh 50µM, Tau fibril ThT 18µM, G9a inh 35µM
Cc1noc(C)c1S(=O)(=O)N(CC(=O)Nc1ccc(F)cc1F)c1ccc(C(C)C)cc1	Tau fluor counter inconclusive (no result: Sfp PPTase inh, FBPA coupling cs)
Oc1ccc(CNc2cccc(C(F)(F)F)c2)c2cccnc12	G9a inh 1.4µM (no result: Sfp PPTase inh, Tau FP inhib, FBPA coupling cs, Tau fibril ThT, Tau fluor counter)
COc1cccc(CN2CCNC(=O)C2CC(=O)NCc2cc(C(C)C)no2)c1 (stereo not drawn)	G9a inh 50µM
COc1ccc(CNC(=O)C2CCCN(S(=O)(=O)c3ccc4c(ccn4C)c3)C2)c(OC)c1 (stereo not drawn)	none (no result: Sfp PPTase inh, FBPA coupling cs)
CC(=O)N1CCN(c2ccc(NC(=O)c3cccc([N+](=O)[O-])c3)cc2)CC1	none (no result: Tau FP inhib, Tau fibril ThT, Tau fluor counter, G9a inh)
[O-]/[N+](=C\c1ccco1)c1ccc(Cl)cc1	G9a inh 45µM (no result: Tau FP inhib, Tau fibril ThT, Tau fluor counter)
Cc1cccc(NS(=O)(=O)c2cc(NC(=O)CC(=O)c3ccc([N+](=O)[O-])cc3)ccc2C)c1	Tau fibril ThT inconclusive, Tau fluor counter 7.94µM[quencher]
COCCn1c(=O)[nH]c2cc(C(=O)NCCN3CCN(c4ccccc4)CC3)ccc2c1=O	Tau fibril ThT inconclusive
COC(=O)c1ccccc1OCCCCN1CC(C)OC(C)C1 (stereo not drawn)	Sfp PPTase inh inconclusive, G9a inh 3.5µM
COc1ccc2cc(C#N)c(SCC(=O)N3CCCC3)nc2c1	none
COc1cccc(CNC(=O)CCC2CCCN(C(=O)c3cc(C)on3)C2)c1 (stereo not drawn)	Tau FP inhib inconclusive
